# Source: the supplement of paper PMC11732987, “Enantioselective OTUD7B fragment discovery through chemoproteomics screening and high-throughput optimisation” (Communications Chemistry, 2025)
# A number with no mark means an inactive call.
# Tests used:
# Experiment in all cases: log2 ratio of Biotin-Ahx-Ub-VS probe labelling (fragment/DMSO); higher = less target engagement (more negative = stronger competition), active = hit call of the paper (q ≤ 0.05, log2 ratio ≤ -1)
# Conditions in all cases: compound concentration: 200 uM; treatment time: 3 h
# USP19 = biological target: T1, USP19 (UniProt O94966)
# T1 sequence (whole entry): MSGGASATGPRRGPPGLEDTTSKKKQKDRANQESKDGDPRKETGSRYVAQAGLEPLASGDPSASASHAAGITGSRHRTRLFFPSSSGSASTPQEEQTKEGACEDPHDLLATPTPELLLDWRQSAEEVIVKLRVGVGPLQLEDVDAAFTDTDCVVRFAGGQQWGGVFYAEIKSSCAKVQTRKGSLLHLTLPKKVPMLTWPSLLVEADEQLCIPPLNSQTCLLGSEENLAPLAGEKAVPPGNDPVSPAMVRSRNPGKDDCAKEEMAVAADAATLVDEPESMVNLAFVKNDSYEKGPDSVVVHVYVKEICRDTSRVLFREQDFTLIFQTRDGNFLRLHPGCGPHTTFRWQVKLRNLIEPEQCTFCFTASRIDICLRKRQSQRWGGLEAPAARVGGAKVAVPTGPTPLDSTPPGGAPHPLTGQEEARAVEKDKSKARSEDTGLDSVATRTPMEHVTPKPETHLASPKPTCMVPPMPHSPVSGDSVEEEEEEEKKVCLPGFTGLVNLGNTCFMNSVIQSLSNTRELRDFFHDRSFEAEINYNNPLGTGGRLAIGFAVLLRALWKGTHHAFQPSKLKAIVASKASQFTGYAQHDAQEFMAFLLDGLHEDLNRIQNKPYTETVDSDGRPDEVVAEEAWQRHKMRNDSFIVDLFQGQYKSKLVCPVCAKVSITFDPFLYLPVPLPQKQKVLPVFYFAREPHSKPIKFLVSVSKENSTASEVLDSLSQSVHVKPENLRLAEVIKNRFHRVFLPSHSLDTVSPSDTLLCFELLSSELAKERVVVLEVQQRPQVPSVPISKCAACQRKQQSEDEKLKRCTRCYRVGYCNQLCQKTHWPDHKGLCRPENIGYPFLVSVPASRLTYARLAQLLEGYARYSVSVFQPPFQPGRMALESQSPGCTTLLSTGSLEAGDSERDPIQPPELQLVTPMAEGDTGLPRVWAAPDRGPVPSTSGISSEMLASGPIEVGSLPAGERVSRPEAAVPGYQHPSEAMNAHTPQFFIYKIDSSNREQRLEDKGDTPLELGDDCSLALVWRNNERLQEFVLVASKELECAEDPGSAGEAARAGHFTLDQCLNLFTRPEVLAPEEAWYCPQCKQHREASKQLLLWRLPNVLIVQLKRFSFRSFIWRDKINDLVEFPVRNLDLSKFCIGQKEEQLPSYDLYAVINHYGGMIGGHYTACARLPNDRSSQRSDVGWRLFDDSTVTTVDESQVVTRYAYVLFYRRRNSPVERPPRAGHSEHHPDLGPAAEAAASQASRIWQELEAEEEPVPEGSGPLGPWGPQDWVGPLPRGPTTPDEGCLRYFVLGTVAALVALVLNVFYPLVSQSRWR
# In short: (§1)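 The table lists average log2 ratios of fragment over vehicle, from an unpaired t-test on global-median-normalised Spectronaut label-free quantities. Proteins with ≥2 unique peptides were used. Samples were HEK293T lysate (495 µg) treated in triplicate with fragment at 200 µM or vehicle for 3 h, then with Biotin-Ahx-Ub-VS (0.5 µM final) for 1 h, with labelled DUBs NeutrAvidin-enriched and run by diaPASEF LC-MS/MS.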
# USP22 = biological target: T2, USP22 (UniProt Q9UPT9)
# T2 sequence (whole entry): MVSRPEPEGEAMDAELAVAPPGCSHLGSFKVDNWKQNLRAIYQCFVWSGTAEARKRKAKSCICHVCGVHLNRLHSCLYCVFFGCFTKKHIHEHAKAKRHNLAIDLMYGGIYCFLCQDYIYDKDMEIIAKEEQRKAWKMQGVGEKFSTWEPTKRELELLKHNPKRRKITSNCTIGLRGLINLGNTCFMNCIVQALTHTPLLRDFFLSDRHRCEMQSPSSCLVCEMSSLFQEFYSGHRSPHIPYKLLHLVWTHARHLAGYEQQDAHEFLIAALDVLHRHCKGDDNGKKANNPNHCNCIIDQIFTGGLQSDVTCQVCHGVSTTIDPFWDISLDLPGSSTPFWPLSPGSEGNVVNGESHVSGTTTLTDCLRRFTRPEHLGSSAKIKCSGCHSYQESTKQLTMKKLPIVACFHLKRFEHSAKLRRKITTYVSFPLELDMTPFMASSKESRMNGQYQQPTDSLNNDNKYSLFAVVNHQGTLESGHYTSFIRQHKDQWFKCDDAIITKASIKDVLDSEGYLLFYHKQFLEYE
# In short: as §1
# USP24 = USP24 (UniProt Q9UPU5)
# In short: as §1
# USP25 = biological target: T3, USP25 (UniProt Q9UHP3)
# T3 sequence (whole entry): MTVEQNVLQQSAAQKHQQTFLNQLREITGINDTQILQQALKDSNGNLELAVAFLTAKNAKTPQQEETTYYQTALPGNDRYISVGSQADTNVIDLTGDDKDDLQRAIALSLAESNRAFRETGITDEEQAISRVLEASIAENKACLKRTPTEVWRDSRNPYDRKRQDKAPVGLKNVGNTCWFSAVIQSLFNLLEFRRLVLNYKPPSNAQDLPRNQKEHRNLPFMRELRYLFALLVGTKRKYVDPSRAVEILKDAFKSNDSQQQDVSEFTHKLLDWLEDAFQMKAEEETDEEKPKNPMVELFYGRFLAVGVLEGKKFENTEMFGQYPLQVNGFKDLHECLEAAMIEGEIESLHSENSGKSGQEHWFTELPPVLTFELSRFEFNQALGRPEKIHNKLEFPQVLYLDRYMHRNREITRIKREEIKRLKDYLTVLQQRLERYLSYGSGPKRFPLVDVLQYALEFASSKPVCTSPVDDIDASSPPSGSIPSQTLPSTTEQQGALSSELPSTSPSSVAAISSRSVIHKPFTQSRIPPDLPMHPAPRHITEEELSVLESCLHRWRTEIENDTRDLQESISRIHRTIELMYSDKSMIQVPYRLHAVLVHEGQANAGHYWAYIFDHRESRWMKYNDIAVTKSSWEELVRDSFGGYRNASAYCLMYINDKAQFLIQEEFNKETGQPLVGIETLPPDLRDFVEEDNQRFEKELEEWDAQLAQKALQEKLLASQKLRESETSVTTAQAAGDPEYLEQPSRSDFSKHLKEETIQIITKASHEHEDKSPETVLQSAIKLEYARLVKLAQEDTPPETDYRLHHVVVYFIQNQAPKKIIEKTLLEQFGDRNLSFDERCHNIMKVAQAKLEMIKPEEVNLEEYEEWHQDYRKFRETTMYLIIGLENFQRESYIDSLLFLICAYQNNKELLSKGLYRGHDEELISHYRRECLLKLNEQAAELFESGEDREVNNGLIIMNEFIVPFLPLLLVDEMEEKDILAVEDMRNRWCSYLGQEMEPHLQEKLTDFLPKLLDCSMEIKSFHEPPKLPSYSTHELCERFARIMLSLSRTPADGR
# In short: as §1
# USP28 = biological target: T4, USP28 (UniProt Q96RU2)
# T4 sequence (whole entry): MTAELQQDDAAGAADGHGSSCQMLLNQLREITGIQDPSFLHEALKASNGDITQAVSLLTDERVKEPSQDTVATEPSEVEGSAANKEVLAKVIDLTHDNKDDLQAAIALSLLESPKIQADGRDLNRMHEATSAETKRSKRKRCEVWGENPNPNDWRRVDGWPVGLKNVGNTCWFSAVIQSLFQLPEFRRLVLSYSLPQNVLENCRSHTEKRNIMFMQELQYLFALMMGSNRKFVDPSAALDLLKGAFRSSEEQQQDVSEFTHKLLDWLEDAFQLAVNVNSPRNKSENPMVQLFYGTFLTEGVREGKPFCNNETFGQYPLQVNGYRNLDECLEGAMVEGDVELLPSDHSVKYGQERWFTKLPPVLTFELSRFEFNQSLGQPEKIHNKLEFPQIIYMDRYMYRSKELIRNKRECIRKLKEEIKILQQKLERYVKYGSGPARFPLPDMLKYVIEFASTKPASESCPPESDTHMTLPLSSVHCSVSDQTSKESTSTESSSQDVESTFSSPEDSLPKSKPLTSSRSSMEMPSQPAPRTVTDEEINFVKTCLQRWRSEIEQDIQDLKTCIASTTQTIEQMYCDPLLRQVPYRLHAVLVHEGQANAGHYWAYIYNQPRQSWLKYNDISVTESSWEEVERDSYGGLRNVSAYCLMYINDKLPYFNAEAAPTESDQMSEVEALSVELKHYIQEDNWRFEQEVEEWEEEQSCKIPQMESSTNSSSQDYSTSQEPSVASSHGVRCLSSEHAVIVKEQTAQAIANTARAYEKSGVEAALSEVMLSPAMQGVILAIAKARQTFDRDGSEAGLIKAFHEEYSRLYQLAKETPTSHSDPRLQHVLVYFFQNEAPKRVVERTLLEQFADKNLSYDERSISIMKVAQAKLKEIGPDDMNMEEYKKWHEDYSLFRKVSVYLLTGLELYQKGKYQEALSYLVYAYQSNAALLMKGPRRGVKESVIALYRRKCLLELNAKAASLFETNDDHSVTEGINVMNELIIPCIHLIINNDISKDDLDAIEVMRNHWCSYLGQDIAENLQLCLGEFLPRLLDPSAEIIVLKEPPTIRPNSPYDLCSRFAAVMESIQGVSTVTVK
# In short: as §1
# Chain of USP24 (Q9UPU5 whole entry): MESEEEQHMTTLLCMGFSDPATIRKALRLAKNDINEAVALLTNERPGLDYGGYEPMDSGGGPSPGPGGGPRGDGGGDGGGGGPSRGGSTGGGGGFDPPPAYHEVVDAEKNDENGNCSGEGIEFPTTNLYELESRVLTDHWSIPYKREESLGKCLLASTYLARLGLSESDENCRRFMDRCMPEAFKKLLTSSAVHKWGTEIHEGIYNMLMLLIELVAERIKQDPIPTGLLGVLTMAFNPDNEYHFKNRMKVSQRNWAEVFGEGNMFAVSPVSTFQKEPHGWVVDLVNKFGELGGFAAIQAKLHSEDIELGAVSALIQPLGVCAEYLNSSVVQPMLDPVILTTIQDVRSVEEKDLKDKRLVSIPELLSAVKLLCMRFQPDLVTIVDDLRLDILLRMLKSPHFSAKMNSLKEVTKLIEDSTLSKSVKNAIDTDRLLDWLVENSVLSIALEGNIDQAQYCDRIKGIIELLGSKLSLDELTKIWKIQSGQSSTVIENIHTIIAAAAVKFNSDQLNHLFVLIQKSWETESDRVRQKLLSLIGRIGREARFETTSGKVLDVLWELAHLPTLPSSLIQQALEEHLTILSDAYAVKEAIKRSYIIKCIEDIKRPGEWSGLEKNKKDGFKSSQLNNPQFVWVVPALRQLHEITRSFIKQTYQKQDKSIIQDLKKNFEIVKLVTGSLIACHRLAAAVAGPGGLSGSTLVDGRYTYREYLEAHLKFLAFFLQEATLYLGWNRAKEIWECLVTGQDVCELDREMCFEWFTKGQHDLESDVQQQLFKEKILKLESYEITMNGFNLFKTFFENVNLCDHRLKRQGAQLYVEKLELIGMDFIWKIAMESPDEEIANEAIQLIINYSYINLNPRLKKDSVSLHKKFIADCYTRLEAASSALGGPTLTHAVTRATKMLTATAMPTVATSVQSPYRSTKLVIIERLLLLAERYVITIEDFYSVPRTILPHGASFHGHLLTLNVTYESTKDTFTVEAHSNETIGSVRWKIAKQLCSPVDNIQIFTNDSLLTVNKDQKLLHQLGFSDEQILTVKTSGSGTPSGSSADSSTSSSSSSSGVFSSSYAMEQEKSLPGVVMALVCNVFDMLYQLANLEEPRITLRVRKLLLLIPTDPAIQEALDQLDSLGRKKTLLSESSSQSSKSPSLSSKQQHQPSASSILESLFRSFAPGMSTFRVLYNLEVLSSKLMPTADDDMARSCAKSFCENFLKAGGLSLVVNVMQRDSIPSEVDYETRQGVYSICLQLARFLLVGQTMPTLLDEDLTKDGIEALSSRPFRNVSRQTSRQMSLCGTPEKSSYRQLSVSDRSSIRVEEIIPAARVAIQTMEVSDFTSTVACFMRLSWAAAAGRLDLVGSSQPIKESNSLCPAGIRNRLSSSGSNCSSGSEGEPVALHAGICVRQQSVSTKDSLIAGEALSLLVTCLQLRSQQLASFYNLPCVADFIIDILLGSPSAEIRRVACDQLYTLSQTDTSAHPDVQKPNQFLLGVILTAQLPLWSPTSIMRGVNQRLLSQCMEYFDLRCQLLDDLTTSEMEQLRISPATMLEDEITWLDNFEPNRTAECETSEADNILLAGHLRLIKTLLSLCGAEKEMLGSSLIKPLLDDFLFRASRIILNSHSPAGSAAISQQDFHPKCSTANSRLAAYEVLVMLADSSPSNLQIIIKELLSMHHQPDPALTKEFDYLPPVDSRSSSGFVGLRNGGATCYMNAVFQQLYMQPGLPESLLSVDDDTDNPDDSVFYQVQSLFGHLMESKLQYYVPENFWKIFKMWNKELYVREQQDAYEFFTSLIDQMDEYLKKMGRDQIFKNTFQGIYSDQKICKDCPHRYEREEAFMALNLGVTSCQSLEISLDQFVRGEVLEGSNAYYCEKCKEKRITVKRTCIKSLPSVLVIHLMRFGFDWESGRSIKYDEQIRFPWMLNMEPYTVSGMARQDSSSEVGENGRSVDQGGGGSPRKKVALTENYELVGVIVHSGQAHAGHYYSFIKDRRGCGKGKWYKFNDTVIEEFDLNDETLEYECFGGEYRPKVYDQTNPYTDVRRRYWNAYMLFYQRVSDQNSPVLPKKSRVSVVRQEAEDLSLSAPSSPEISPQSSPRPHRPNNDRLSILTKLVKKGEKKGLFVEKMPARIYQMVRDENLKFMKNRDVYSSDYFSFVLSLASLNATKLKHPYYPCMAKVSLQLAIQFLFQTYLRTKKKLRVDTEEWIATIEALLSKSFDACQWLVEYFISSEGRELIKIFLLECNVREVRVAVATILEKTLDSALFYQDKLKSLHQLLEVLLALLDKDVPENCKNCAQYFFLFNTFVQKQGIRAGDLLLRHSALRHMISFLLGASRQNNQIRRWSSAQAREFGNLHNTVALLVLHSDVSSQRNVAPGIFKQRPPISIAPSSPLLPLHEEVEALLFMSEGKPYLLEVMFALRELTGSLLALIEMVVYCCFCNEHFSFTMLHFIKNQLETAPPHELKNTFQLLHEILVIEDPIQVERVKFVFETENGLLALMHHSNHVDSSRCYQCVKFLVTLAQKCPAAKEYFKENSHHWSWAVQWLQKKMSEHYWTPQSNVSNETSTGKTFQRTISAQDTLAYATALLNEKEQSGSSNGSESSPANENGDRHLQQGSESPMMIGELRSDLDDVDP
smiles,measurement,setting,value
N#Cc1ccccc1N1CCN(C(=O)CCl)CC1,log2 ratio of Biotin-Ahx-Ub-VS probe labelling,USP19,-0.813
same,log2 ratio of Biotin-Ahx-Ub-VS probe labelling,USP22,0.0569
same,log2 ratio of Biotin-Ahx-Ub-VS probe labelling,USP24,-1.15 (active)
same,log2 ratio of Biotin-Ahx-Ub-VS probe labelling,USP25,-0.657
same,log2 ratio of Biotin-Ahx-Ub-VS probe labelling,USP28,-1.05
